# In the library only some 3.1% were active in any assay of this set; here they are far more common.
# PAFAH2 FP inh = PAFAH2 enzyme inhibitors, primary screen, biochemical, fluorescence polarization, human. recombinant PAFAH2, FP-rhodamine activity probe. inhibition, % at 3.39 µM. 340,000 tested, 0.99% active. Platelet-activating factor acetylhydrolase 2, cytoplasmic (Homo sapiens), Q99487;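 active means inhibition above the mean over all tested compounds plus 3 SD, cut at about 30% in these data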;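 further: inhibitors block probe labeling of enzyme so polarization drops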
# Rin1 Abl inh = inhibitors of Rin1-Abl protein binding, primary screen, biochemical, TR-FRET. Tyrosine-protein kinase ABL1 (Homo sapiens) + Ras and Rab interactor 1 (Homo sapiens), …. inhibition, % at 7.35 µM. 360,000 tested, 0.4% active. AID 588664, 2011; in the data active means inhibition above about 5%, passing the limit was not always enough
# PAFAH1B3 inh = PAFAH1B3 enzyme inhibitors, primary screen, biochemical, fluorescence polarization, human; inhibition, % at 3.39 µM; 340,000 tested, 0.28% active; recombinant PAFAH1B3, FP-rhodamine probe;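 active means inhibition above the screen-wide average of all tested compounds plus 3 SD, cut at about 25% in these data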
# PAFAH1B2 FP inh = PAFAH1B2 enzyme inhibitors, primary screen, biochemical, fluorescence polarization, human; recombinant PAFAH1B2, FP-rhodamine activity probe; AID 492953, 2010; Platelet-activating factor acetylhydrolase IB subunit alpha2 (Homo sapiens), P68402; inhibition, % at 3.39 µM; 340,000 tested, 1.2% active;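 active means inhibition above the mean of all tested compounds plus 3 SD, cut at about 24% in these data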
# pPAFAH FP inh = pPAFAH enzyme inhibitors, primary screen, biochemical, fluorescence polarization, human. 330,000 tested, 1.5% active. Platelet-activating factor acetylhydrolase (Homo sapiens), Q13093. AID 463082, 2010. recombinant pPAFAH, FP-rhodamine probe fluorescence polarization. inhibition, % at 3.39 µM;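 active means inhibition above the mean inhibition across the screen plus 3 SD, cut at about 25% in these data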;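 further: inhibitors block binding of the rhodamine activity-based probe so polarization drops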
# Target sequence (Q13093 whole entry, looked up): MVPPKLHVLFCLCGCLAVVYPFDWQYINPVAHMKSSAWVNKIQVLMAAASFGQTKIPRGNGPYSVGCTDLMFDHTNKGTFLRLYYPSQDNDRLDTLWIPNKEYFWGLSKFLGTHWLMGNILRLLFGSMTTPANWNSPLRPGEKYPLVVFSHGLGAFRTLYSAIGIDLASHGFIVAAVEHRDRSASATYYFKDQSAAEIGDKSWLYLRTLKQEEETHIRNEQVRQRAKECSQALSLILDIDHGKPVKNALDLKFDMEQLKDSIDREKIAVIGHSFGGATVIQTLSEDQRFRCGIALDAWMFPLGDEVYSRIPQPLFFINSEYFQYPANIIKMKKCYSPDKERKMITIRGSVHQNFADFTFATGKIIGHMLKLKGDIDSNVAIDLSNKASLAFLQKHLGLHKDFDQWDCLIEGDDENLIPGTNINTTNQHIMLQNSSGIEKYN
# eLon inh = inhibitors of E. coli Lon protease, primary screen, biochemical, fluorescence polarization. P0A9M0. purified E. coli Lon protease. inhibition, % at 7.94 µM. 360,000 tested, 0.42% active. AID 602123, 2011; in the data active means inhibition above about 13%, passing the limit was not always enough
# PAFAH2 confirm = PAFAH2 enzyme inhibitors, confirmation, biochemical, fluorescence polarization, human; inhibition, % at 3.39 µM; recombinant PAFAH2, FP-rhodamine activity probe; shares compounds with PAFAH2 FP inh; 2,300 tested, 65% active;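 active means mean inhibition over three repeats above a set limit taken from the earlier primary screen, cut at about 30% in these data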;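 further: inhibitor blocks binding of rhodamine activity probe so polarization falls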
# Hits are given with their value; i = inactive; nt = no result shown.
SMILES,PAFAH2 FP inh,Rin1 Abl inh,PAFAH1B3 inh,PAFAH1B2 FP inh,pPAFAH FP inh,eLon inh,PAFAH2 confirm
Cc1ccc(NC(=O)COC(=O)c2ccc3c(c2)OCO3)cc1S(=O)(=O)N1CCCCC1,69,i,i,i,i,i,63
Cc1cc(C)c(C(=O)COC(=O)C2CCN(c3ccc(C(F)(F)F)cn3)CC2)c(C)c1,i,i,i,i,i,i,nt
COc1ccc(/C=C/C(=O)OCC(=O)Nc2cccc(S(=O)(=O)NC3=NCCCCC3)c2)cc1,68,i,i,i,i,i,50
O=C(COC(=O)c1ccc(F)cc1F)Nc1cc(S(=O)(=O)N2CCOCC2)ccc1Cl,34,i,i,i,nt,i,i
Cc1ccc(S(=O)(=O)NCCC(=O)OCc2ccc([N+](=O)[O-])cc2)cc1C,i,i,i,i,i,i,nt
CNc1ccc(C(=O)OCC(=O)NC(=O)NC2CCCCC2)cc1[N+](=O)[O-],i,i,i,i,i,i,nt
CCC(C)(C)n1nnnc1C(c1cccnc1)N1CCC(Cc2ccccc2)CC1 (configuration not stated),i,i,i,i,i,i,nt
COc1cc(/C=C/C(=O)O)cc(S(=O)(=O)Nc2ccc3c(c2)CCC3)c1OC,i,i,i,i,i,i,nt
CC1(c2nnc(-c3ccccc3)o2)CC(c2c(Cl)cccc2Cl)=NO1 (configuration not stated),i,i,i,i,i,i,nt
Cc1ccc(C(=O)OCC(=O)NCc2cccs2)cc1,53,i,i,i,i,i,46
CC(=O)Nc1ccc(NC(=O)C(C)O/N=C/c2cccc([N+](=O)[O-])c2)cc1 (configuration not stated),30.3,i,i,i,i,i,i
CC(=O)c1c(C)[nH]c(C(=O)OCc2nnc(-c3ccccc3)o2)c1C,i,i,i,i,i,i,nt
CCOC(=O)[C@]12CCCC=C1N(Cc1cccc3ccccc13)C(=O)[C@H](CC(=O)N1CCC(c3ccccc3)CC1)C2,nt,nt,nt,nt,nt,i,nt
Cc1ccc(F)cc1NC(=O)COC(=O)c1ccc2ncsc2c1,49,i,i,i,i,i,54
COc1cccc(CN(C)CC(=O)Nc2cccc(S(=O)(=O)N(C)c3ccccc3)c2)c1OC,i,i,i,i,nt,i,nt
COc1ccc(CNC(=O)N2CCN(C(=O)c3ccccc3)CC2)cc1,i,i,i,i,nt,i,nt
O=S(=O)(O)c1cccc2cccc(Nc3ccccc3)c12,31,i,i,i,i,i,i
O=C(COC(=O)c1ccc(F)c(S(=O)(=O)N2CCOCC2)c1)Nc1ccc2c(c1)OCO2,78.1,i,i,i,nt,i,65.3
COc1cccc(C(C)(O)c2nc(-c3cc(F)cc(F)c3)cs2)c1 (configuration not stated),nt,i,nt,nt,nt,i,nt
O=C(COC(=O)c1ccc2c(c1)OCCO2)NCCc1ccc(F)cc1,68,i,i,i,i,i,54
COc1ccc(NC(=O)Nc2ccccc2OC)cc1,i,i,i,i,i,i,nt
COC(=O)c1ccccc1NC(=O)COC(=O)/C=C/c1cccs1,i,i,i,i,i,i,nt
O=C(COC(=O)c1ccc(Cl)c(S(=O)(=O)N2CCCC2)c1)NC1CCCCC1,36,i,i,i,i,i,i
O=C(c1cnn2c(C(F)(F)F)cc(-c3ccccc3)nc12)N1CCCc2ccccc21,38.6,i,i,i,i,i,39.0
COc1cc(OC)cc(C(=O)OCC(=O)Nc2cccc(S(=O)(=O)NC3=NCCCCC3)c2)c1,i,i,i,i,i,i,nt
COc1cccc(CNC(=O)[C@@H]2CCCN2C(=O)[C@H]2CCCCN2C(=O)c2cccc3ccccc23)c1,nt,nt,nt,nt,nt,i,nt
O=C(COC(=O)/C=C/c1ccccc1Cl)NCCc1ccc(Cl)cc1Cl,66,i,i,i,i,i,52
NS(=O)(=O)c1cc2c(cc1Cl)NC(CSCc1ccccc1)=NS2(=O)=O,34,i,i,i,i,i,i
O=C(COC(=O)c1cccs1)Nc1cc(S(=O)(=O)N2CCOCC2)ccc1Cl,53,i,i,i,i,i,38
CC(C)=CC(=O)OCC(=O)Nc1cc(C)ccc1C,30,i,i,i,i,i,i
